Measured values reported in PubChem BioAssay AID1159580 (chemical genetic matrix, 2015).
Where “and” joins values, the source holds several entries; their conditions need not be identical. Equal values may be shown once. Hit rate of the full screen: of about 5,500 compounds, about 2,000 (36%) were called active. About 18% were inconclusive and are not listed. Cut-off read from the data, not from the text of the source: active = normalized growth mostly below about 0.91 (no sharp cut-off); inconclusive = no clear call, values can overlap the other calls; inactive = mostly above about 0.92. The list shows a part of the results.

Experiment: chemical genetic growth profiling, strain panel (AID 1159580);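 note: tested at 20 µM; growth read once vehicle control cultures reached saturation at 30 °C; 1 = growth at the plate median or of vehicle wells; lower values mean less growth of the strain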
Conditions: S. cerevisiae deletion strains, growth OD

Measured: normalized growth

O=C1NC(O)=NC1(c1ccccc1)c1ccccc1
inactive: locus YAL013W, strain DEP1, hits give low values 1.01 and 0.988 | locus YAL021C, strain ccr4, hits give low values 1.01 | locus YAL026C, strain drs2, hits give low values 1.01 | locus YAL030W, strain snc1, hits give low values 1.02 | locus YAL040C, strain CLN3, hits give low values 0.959 | locus YBL061C, strain skt5, hits give low values 1.01 | locus YBR009C, strain hhf1, hits give low values 1 | locus YBR021W, strain FUR4, hits give low values 0.995 | locus YBR023C, strain chs3, hits give low values 1.03 | locus YBR171W, strain sec66, hits give low values 1.02 | locus YBR229C, strain ROT2, hits give low values 1 | locus YBR231C, strain swc5, hits give low values 1.02 | locus YBR279W, strain paf1, hits give low values 1.01 | locus YCL011C, strain gbp2, hits give low values 1.02 | locus YCL016C, strain dcc1, hits give low values 1.02 | locus YCL029C, strain bik1, hits give low values 1.03 | locus YCL061C, strain MRC1 (second series), hits give low values 0.986 | locus YCL061C, strain MRC1, hits give low values 1.01 | locus YCL069W, strain vba3, hits give low values 1.02 | locus YCR088W, strain abp1, hits give low values 1.01 | locus YDL005C, strain med2, hits give low values 1.03 | locus YDL035C, strain GPR1, hits give low values 1.01 | locus YDL040C, strain nat1, hits give low values 1.02 | locus YDL074C, strain BRE1, hits give low values 1.02 | locus YDL101C, strain DUN1, hits give low values 1.01 | locus YDL134C, strain PPH21, hits give low values 1.01 | locus YDL185W, strain tfp1, hits give low values 1.01 | locus YDL192W, strain arf1, hits give low values 1.01 | locus YDR001C, strain nth1, hits give low values 1.02 | locus YDR069C, strain doa4, hits give low values 0.999 | locus YDR101C, strain arx1, hits give low values 1.01 | locus YDR137W, strain rgp1, hits give low values 1.04 | locus YDR150W, strain NUM1, hits give low values 1.01 | locus YDR159W, strain sac3, hits give low values 0.98 | locus YDR162C, strain NBP2, hits give low values 1.01 | locus YDR195W, strain ref2 0.987 | locus YDR297W, strain sur2, hits give low values 1.02 | locus YDR318W, strain mcm21, hits give low values 1.02 | locus YDR334W, strain swr1, hits give low values 1.01 | locus YDR335W, strain msn5, hits give low values 1.02 | locus YDR363W, strain ESC2, hits give low values 0.954 | locus YDR388W, hits give low values 1.02 | locus YDR392W, strain spt3, hits give low values 0.932 | locus YDR502C, strain sam2, hits give low values 1 | locus YEL003W, strain gim4, hits give low values 1 | locus YEL037C, strain rad23, hits give low values 1.01 | locus YEL061C, strain CIN8 (second series), hits give low values 1.02 | locus YEL061C, strain CIN8, hits give low values 1.01 | locus YER002W, strain NOP16, hits give low values 0.972 | locus YER015W, strain faa2, hits give low values 1 | locus YER016W, strain bim1, hits give low values 1.02 | locus YER110C, hits give low values 1.01 | locus YER111C, strain swi4, hits give low values 1.02 | locus YER155C, strain BEM2 (second series), hits give low values 0.994 | locus YER155C, strain BEM2, hits give low values 1.02 | locus YER167W, strain BCK2, hits give low values 1.01 | locus YFR010W, strain ubp6, hits give low values 1.01 | locus YGL078C, strain dbp3, hits give low values 1.01 | locus YGL086W, strain mad1, hits give low values 0.997 | locus YGL167C, strain pmr1, hits give low values 1.03 | locus YGL173C, strain kem1, hits give low values 1.01 | locus YGL227W, strain vid30, hits give low values 1.02 | locus YGL240W, strain doc1, hits give low values 1.01 | locus YGL248W, strain PDE1, hits give low values 1.01 | locus YGL253W, strain hxk2, hits give low values 1.01 | locus YGR078C, strain PAC10, hits give low values 1.01 | locus YGR135W, strain pre9, hits give low values 1.01 | locus YGR229C, strain SMI1, hits give low values 0.998 | locus YGR252W, strain gcn5, hits give low values 0.923 | locus YHR013C, strain ard1, hits give low values 1.02 | locus YHR027C, strain rpn1, hits give low values 1.01 | locus YHR030C, strain SLT2, hits give low values 1.01 and 0.991 | locus YHR079C, strain IRE1 (second series), hits give low values 1.03 | locus YHR079C, strain IRE1, hits give low values 0.991 | locus YHR094C, strain hxt1, hits give low values 1.01 | locus YHR129C, strain ARP1, hits give low values 1.01 | locus YHR142W, strain chs7, hits give low values 1.03 | locus YHR200W, strain rpn10, hits give low values 1.01 | locus YIL066C, strain RNR3, hits give low values 1.02 | locus YIL073C, strain SPO22, hits give low values 1.03 | locus YIL125W, strain kgd1, hits give low values 1.01 | locus YIR030C, strain dcg1, hits give low values 1.01 | locus YJL092W, strain hpr5, hits give low values 1.01 | locus YJL095W, strain BCK1 (second series), hits give low values 1.02 | locus YJL095W, strain BCK1, hits give low values 1.01 | locus YJL115W, strain asf1, hits give low values 1.01 | locus YJL129C, strain trk1, hits give low values 1.02 | locus YJL134W, strain LCB3, hits give low values 1 | locus YJL154C, strain vps35, hits give low values 1.02 | locus YJL164C, strain tpk1, hits give low values 1.01 | locus YJL166W, strain qcr8, hits give low values 1.02 | locus YJL168C, strain set2, hits give low values 1.01 | locus YJL187C, strain SWE1 (second series), hits give low values 1.02 | locus YJL187C, strain SWE1, hits give low values 1.02 | locus YJR043C, strain POL32, hits give low values 1.01 | locus YJR066W, strain TOR1, hits give low values 0.96
